Measured values as given in PubChem BioAssay (NCATS).
Results filed as inconclusive are left out. The source made the active and inactive calls. Unless noted, the call rests on the fitted dose curve; in most records, active means well fitted curve in the direction sought with a large enough effect; inconclusive means small, poorly fitted or top-dose-only effect, or another doubt; inactive means no such curve, though single readings can be large; an effect the other way counts as inactive or inconclusive.

Columns and labels:
[1] = target: Cytochrome P450 1A2 (Homo sapiens) (UniProt P05177); test: p450-cyp1a2 (AID 410; calls by dose curve; further: potency means the concentration at half of the fitted maximal effect;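 on activity change, negative = inhibition: -100% = full effect of reference inhibitor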)
Sequence of Cytochrome P450 1A2 (Homo sapiens) (P05177 whole entry, looked up): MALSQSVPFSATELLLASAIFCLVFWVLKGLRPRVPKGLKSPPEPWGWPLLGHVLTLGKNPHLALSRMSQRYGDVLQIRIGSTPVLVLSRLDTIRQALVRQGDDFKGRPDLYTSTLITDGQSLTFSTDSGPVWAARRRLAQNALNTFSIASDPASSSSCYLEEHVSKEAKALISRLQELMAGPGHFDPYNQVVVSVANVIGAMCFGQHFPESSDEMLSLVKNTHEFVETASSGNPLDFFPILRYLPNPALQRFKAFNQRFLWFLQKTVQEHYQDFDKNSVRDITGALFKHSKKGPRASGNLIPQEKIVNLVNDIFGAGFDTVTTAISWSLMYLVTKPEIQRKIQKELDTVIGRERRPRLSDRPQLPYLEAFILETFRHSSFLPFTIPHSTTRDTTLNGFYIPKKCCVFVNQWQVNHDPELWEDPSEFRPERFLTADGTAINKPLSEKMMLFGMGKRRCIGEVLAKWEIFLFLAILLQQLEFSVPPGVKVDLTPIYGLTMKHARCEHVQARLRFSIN
In short: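 Inhibition was calculated relative to 57 uM furafylline (full inhibition). The reaction used human CYP1A2 at 20nM with Luciferin-ME at its Km, 100uM, driven by an NADPH-regenerating system for 60 min at room temperature.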

[2] = NFAT Signaling Pathway (AID 444; active means well fitted curve in either direction with a large enough effect, not every such curve was filed as active;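 further: carbachol stimulus at about its EC50 of 1 µM final; on the % scale 0 is the no-effect control and ±100 the full control effect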); details: Jurkat NFAT-bla M1, carbachol, beta-lactamase ratio, 5 h; at 17.2 µM (top of the series) unless noted
In short: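 Jurkat cells with NFAT-driven β-lactamase reporter and co-expressed M1 receptor, stimulated with carbachol (final 1 uM, ~EC50), compound titration, 5 h at 37 °C. CCF4 loaded 1 h at RT; 460/530 nm ratio gave %activity and AC50.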

[3] = target: Glucocorticoid receptor (Homo sapiens) (UniProt P04150); test: GR-GFP Redistribution (AID 450;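 active means compounds whose dose series gives a full or clear partial fitted curve of increased nuclear translocation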; further: potency means the concentration at half of the fitted maximal effect)
Sequence of Glucocorticoid receptor (Homo sapiens) (P04150 whole entry, looked up, the tested form may be a part): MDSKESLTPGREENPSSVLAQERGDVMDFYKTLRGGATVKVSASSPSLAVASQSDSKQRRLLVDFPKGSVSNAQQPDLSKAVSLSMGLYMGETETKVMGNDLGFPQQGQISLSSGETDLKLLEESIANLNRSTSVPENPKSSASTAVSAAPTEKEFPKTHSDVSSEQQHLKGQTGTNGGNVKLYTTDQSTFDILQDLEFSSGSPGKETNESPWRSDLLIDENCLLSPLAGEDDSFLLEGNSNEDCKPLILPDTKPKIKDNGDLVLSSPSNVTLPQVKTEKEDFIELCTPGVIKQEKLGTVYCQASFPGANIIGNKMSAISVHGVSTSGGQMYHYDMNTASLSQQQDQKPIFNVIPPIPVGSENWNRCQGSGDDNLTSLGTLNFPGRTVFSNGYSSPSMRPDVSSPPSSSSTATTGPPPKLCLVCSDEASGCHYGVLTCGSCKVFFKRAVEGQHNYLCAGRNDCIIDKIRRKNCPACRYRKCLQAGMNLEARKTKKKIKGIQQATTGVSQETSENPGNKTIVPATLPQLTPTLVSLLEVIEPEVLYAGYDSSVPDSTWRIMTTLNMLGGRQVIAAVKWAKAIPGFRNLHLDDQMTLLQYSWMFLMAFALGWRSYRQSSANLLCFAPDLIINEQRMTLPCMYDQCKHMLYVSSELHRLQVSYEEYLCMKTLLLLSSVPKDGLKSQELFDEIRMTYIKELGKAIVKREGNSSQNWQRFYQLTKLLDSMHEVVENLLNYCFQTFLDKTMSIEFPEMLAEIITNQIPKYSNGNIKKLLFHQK

[4] = target: Glucocorticoid receptor (Homo sapiens) (UniProt P04150); test: GR-EFC Redistribution (AID 451; calls by dose curve; further: potency means the concentration at half of the fitted maximal effect); details: CHO-K1 GR-EFC translocation, beta-gal luminescence, 2 h
In short: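 CHO-K1 cells expressing nuclear EA and GR-ED fragments of b-gal; compounds titrated up to 46 uM final, 2 h at 37 C. GR nuclear translocation read as complemented b-gal luminescence after 1 h RT detection.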

[5] = target: 3',5'-cyclic-AMP phosphodiesterase 4B (Homo sapiens) (UniProt Q07343); test: qHTS Assay for Inhibitors of PDE-IV (AID 607; active means well fitted activation curve with a large enough effect in the main read-out, with a control signal flat, not every such curve was filed as active; further: % of control where 0% means no effect)
Sequence of 3',5'-cyclic-AMP phosphodiesterase 4B (Homo sapiens) (Q07343 whole entry, looked up): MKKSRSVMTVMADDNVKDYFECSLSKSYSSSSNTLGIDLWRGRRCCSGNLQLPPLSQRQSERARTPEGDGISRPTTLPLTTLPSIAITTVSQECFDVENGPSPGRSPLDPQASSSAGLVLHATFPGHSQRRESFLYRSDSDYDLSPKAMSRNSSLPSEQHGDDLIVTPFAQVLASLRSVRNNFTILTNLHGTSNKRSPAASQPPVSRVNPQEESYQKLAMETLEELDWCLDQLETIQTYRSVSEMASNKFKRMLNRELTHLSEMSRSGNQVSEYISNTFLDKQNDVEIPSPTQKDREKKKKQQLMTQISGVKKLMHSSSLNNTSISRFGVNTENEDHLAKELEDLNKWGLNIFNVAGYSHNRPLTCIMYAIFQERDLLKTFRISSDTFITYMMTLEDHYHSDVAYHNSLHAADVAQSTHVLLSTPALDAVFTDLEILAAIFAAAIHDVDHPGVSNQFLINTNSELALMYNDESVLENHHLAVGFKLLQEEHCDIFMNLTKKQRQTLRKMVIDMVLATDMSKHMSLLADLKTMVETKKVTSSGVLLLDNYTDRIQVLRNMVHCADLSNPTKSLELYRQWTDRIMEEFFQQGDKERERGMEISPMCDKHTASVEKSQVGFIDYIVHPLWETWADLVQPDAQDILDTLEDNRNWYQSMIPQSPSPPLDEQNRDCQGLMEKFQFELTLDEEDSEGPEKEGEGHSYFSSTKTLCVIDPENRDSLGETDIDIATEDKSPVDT
In short: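 The readout is membrane depolarisation from a cAMP-sensing CNG channel, detected with a potential dye at ex 535/em 590. Cells were HEK293-derived (endogenous PDE-IV) at 1000 cells/well, titrated up to 22.9 uM final.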

[6] = target: Guanine nucleotide-binding protein G(i) subunit alpha-1 (Homo sapiens) (UniProt P63096); test: qHTS Assay for Inhibitors of RGS12 GoLoco Motif Activity (Green Fluorophore) (AID 879);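 further: 0% = labeled peptide with Gαi1 and full inhibition = labeled peptide alone without protein; negative values mean loss of peptide binding seen as reduced polarization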
Sequence of Guanine nucleotide-binding protein G(i) subunit alpha-1 (Homo sapiens) (P63096 whole entry, looked up): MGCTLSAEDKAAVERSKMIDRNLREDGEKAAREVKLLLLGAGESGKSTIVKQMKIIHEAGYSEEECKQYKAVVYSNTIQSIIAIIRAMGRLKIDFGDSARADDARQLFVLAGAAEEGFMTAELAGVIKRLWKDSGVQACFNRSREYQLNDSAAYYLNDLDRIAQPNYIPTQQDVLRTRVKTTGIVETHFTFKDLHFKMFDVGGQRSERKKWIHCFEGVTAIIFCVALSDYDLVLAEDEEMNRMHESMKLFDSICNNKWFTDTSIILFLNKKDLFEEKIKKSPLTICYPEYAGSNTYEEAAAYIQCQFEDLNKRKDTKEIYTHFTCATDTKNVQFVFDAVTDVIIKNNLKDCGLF
In short: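 Fluorescence polarization assay: 50 nM Gαi1 with 10 nM FITC-labeled RGS12 GoLoco peptide in 10 mM Tris pH 7.5, 150 mM NaCl, 0.1 mM GDP, 0.05% NP40, 10 min at room temperature with compound.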

[7] = target: Cytochrome P450 2C9 (Homo sapiens) (UniProt P11712); test: qHTS Assay for Inhibitors and Substrates of Cytochrome P450 2C9 (AID 883); further: on the % scale 0 is the no-effect control and ±100 the full control effect; nearly all actives have a fitted effect of over 60% in size
In short: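 Human CYP2C9 (10nM) with Luciferin-H at 100uM (its KM) in 25mM KPO4; compound preincubated 10 min at 37C, then NADPH regeneration for 60 min at 37C. Luciferin read by luminescence after detection reagent; normalized to 57uM sulphaphenazole as full inhibition.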

[8] = target: Cytochrome P450 3A4 (Homo sapiens) (UniProt P08684); test: qHTS Assay for Inhibitors and Substrates of Cytochrome P450 3A4 (AID 884); further: potency means the concentration at half of the fitted maximal effect; nearly all actives have a fitted effect of over 50% in size
Sequence of Cytochrome P450 3A4 (Homo sapiens) (P08684 whole entry, looked up): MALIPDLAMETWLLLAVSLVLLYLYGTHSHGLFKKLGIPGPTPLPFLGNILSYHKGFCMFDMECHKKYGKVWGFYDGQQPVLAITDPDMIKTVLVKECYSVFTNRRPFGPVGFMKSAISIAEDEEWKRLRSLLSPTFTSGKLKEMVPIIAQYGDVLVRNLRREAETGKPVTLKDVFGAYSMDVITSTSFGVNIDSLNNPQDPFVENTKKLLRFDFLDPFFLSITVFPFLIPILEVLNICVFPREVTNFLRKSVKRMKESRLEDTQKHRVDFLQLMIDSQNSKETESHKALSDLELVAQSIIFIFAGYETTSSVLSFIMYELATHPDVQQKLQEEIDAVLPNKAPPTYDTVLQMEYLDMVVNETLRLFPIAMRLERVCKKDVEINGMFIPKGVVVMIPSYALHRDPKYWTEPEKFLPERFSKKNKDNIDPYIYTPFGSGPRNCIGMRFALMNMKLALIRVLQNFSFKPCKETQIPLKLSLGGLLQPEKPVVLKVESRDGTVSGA
In short: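 20 nM human CYP3A4 with 25 uM Luciferin-PPXE (at KM) in 200 mM KPO4, preincubated 10 min with compound; NADPH regeneration started a 60 min RT reaction. Luciferin detected by luminescence, normalized to 57 uM ketoconazole as full inhibition.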

[9] = target: Cytochrome P450 3A4 (Homo sapiens) (UniProt P08684); test: qHTS Assay for Activators of Cytochrome P450 3A4 (AID 885); further: nearly all actives have a fitted effect of over 65% in size
In short: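 Steps: enzyme/substrate mix dispensed; compound added, 10 min RT; NADPH regeneration solution added, 60 min RT; luciferin detection buffer stops reaction; 20 min later luminescence measured.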

[10] = target: Cytochrome P450 2C19 (Homo sapiens) (UniProt P33261); test: qHTS Assay for Inhibitors and Substrates of Cytochrome P450 2C19 (AID 899); further: potency means the concentration at half of the fitted maximal effect; nearly all actives have a fitted effect of over 60% in size
Sequence of Cytochrome P450 2C19 (Homo sapiens) (P33261 whole entry, looked up): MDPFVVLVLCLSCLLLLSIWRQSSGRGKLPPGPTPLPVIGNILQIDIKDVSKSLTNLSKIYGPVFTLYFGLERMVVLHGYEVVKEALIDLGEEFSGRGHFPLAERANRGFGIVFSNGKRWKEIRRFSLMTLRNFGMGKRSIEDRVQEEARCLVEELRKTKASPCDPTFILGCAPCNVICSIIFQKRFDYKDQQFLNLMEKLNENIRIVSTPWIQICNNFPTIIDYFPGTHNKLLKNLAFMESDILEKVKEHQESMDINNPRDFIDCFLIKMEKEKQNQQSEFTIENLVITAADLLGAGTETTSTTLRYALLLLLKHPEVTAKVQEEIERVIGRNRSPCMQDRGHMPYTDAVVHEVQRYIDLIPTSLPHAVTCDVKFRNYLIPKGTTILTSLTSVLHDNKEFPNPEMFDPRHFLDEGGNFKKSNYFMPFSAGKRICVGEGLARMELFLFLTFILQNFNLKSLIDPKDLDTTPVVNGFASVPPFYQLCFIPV
In short: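 5 nM human CYP2C19 with 10uM Luciferin-H EGE (at KM) in 50mM KPO4, compound preincubated 10 min at 37C, then NADPH regeneration for 60 min at 37C. Luciferin read by luminescence after detection reagent; normalized to 57uM ketoconazole as full inhibition.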

[11] = qHTS Assay for Identification of Small Molecule Agonists for Thrombopoietin (TPO) Signaling Pathway (AID 917); further: potency means the concentration at half of the fitted maximal effect
In short: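 Reporter: GpIIb promoter–luciferase in murine Ba/F3 expressing human TPO receptor. Pre-starved of IL-3 overnight; compounds with 26 pM TPO, 24 hrs, 37 C/5% CO2; luminescence read.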

[12] = qHTS Assay for Identification of Small Molecule Agonists for NFkB Signaling Pathway (AID 928; calls by dose curve); details: NFkB beta-lactamase reporter cells, blue/green ratio
In short: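 ME-180 NFkB-bla cells carry a beta-lactamase reporter under an NFkB response element. Compound plus 10 pM TNF alpha (final) was applied for 5 hrs at 37 C. After 2 hrs with LiveBLAzer substrate, 460/530 nm emission was read at 405 nm excitation.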

[13] = target: Pyruvate kinase (Leishmania mexicana) (UniProt Q27686); test: qHTS Validation Assay for Inhibitors of Leishmania Mexicana Pyruvate Kinase (AID 945); further: potency means the concentration at half of the fitted maximal effect;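 on activity change, negative = inhibition: 0% = DMSO only neutral control wells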
Sequence of Pyruvate kinase (Leishmania mexicana) (Q27686 2-499 E452W): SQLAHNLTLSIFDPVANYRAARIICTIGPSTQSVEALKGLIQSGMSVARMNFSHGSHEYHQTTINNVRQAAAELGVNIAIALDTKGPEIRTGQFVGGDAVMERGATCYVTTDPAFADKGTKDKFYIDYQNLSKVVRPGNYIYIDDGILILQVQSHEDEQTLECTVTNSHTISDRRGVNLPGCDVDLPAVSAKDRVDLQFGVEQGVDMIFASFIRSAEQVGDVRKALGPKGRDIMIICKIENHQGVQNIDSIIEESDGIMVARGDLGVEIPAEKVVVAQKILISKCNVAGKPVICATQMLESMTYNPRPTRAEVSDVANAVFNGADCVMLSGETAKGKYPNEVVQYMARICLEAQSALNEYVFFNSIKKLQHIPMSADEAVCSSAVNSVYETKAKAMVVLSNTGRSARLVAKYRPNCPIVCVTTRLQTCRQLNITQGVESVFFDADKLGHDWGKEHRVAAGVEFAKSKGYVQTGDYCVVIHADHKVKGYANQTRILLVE
In short: (§1)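 Substrate mix (0.5 mM PEP, 0.1 mM ADP, 7 mM MgCl2, 50 mM KCl, pH 7.2 imidazole) received compound by pin tool, then 0.2 nM LmPYK E451W. After 1 h at room temperature, PKLight was added and luminescence measured.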

[14] = target: Pyruvate kinase PKM (Homo sapiens) (UniProt P14618); test: qHTS Assay for Activators of Human Muscle Pyruvate Kinase (AID 954; active means well fitted curve in the direction sought with a large enough effect, not every such curve was filed as active;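 further: 0% = uninhibited enzyme and -100% = no enzyme or full thiadiazolimine inhibition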)
Sequence of Pyruvate kinase PKM (Homo sapiens) (P14618 whole entry, looked up): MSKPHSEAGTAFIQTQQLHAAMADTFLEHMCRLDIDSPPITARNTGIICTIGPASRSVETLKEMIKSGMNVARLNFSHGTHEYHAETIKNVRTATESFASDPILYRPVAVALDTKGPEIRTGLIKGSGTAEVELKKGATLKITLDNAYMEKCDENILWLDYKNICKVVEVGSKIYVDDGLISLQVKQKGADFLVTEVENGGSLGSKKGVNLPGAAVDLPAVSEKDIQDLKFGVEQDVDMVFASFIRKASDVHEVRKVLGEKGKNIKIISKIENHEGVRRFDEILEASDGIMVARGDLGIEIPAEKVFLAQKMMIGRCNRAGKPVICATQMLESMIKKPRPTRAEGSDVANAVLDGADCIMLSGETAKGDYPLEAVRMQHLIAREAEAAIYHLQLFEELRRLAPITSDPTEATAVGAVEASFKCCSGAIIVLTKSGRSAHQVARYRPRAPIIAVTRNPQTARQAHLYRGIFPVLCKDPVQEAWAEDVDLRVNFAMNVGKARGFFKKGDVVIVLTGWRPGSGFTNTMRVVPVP
In short: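 Reaction: 0.1 nM purified PKM2 with 0.5 mM phosphoenolpyruvate and 0.1 mM ADP, room temperature, 1 h. Readout: luciferase-based ATP luminescence after stop reagent. Activators judged against a 0.3 nM enzyme column.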

[15] = target: Pyruvate kinase PKM (Homo sapiens) (UniProt P14618); test: qHTS Assay for Inhibitors of Human Muscle Pyruvate Kinase (AID 958)
In short: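 Purified human PKM2 (0.1 nM) with 0.5 mM PEP (Km) and 0.1 mM ADP in 50 mM imidazole pH 7.2, KCl, MgCl2, 1 h at room temperature; ATP formed read by coupled luciferase luminescence. Normalized to no-enzyme/110 uM thiadiazolimine inhibition; 0.3 nM enzyme column for activation.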

[16] = target: Pyruvate kinase (Leishmania mexicana) (UniProt Q27686); test: qHTS Validation Assay for Activators of Leishmania Mexicana Pyruvate Kinase (AID 959)
In short: as §1

[17] = target: Alpha-galactosidase A (Homo sapiens) (UniProt P06280); test: Counterscreen for Glucocerebrosidase Inhibitors: qHTS Assay for Human alpha-Galactosidase at pH 4.5 (AID 992); further: 0% is about no effect
Sequence of Alpha-galactosidase A (Homo sapiens) (P06280 whole entry, looked up): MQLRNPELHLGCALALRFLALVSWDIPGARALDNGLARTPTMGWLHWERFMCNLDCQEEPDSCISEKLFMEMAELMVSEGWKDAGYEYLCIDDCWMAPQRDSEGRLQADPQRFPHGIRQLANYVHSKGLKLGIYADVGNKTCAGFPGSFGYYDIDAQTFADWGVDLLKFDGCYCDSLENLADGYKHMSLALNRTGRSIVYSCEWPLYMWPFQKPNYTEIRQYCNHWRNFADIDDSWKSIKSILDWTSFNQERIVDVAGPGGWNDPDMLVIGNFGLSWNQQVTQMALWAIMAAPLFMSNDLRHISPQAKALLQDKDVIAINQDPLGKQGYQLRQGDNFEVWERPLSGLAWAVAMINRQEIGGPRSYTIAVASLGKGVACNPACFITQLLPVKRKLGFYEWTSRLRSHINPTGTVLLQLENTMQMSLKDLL
In short: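 Concentration-response curves (0.7 nM to 77 uM final) were modeled with the Hill equation to give AC50. Reactions: 2 nM enzyme, 80 uM fluorogenic alpha-galactoside, pH 4.5 citric acid buffer, 20 min, room temperature.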

[18] = target: alpha-glucosidase (Oryza sativa, rice) (UniProt Q653V4); test: Counterscreen for Glucocerebrosidase Inhibitors: qHTS Assay for Rice alpha-Glucosidase at pH 5.0 (AID 997);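 further: 0% = full activity with enzyme and -100% = basal without enzyme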
In short: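 Rice alpha-glucosidase (4 nM final) with 400 uM 4-methylumbelliferyl-alpha-D-glucopyranoside in citrate buffer pH 5.0, 20 min at room temperature, stopped at pH 10; fluorescence 365/440 nm, compounds 0.7 nM–77 uM, AC50 from Hill fits.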

[19] = Stat Signaling Pathway (AID 446; active means well fitted curve in either direction with a large enough effect, not every such curve was filed as active;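 further: ME-180 cervical cancer cells given 40 pM IL-6 alongside compound; SIE-controlled beta-lactamase reporter measured as 460/530 nm FRET emission ratio; on the % scale 0 is the no-effect control and ±100 the full control effect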); details: ME-180 SIE beta-lactamase reporter, IL-6 stimulated, 5 h; at 17.2 µM (top of the series) unless noted
In short: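 Screening format detects activators and inhibitors alike: ME-180 SIE-bla cells stimulated at 40 pM IL-6 for 5 hrs with compound, then dual-emission beta-lactamase read at 405 nm excitation.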

[20] = target: Mitogen-activated protein kinase 10 (Mus musculus) (UniProt Q61831); test: JNK3 AlphaScreen Assay (AID 530; active means well fitted curve in either direction with a large enough effect, not every such curve was filed as active;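 further: kinase came from lysate of stimulated human HepG2 cells; signal reports phosphorylation of biotinylated GST-cJun 1-79 at Ser73 with 10 µM ATP; on the % scale 0 is the no-effect control and ±100 the full control effect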)
In short: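 qHTS format: compounds tested as titrations against IL-1beta/TNF-alpha-activated HepG2 lysate JNK3 with biotin-GST-cJun substrate and 10 uM ATP at room temperature. Loss of anti-phospho-cJun AlphaScreen signal indicates inhibition.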

[21] = target: Ubiquitin carboxyl-terminal hydrolase 1 (Homo sapiens) (UniProt O94782); test: Inhibitors of USP1/UAF1: Pilot qHTS (AID 504865);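 further: rhodamine fluorescence freed from ubiquitin-rhodamine substrate followed over time; top concentration of the series differs between compounds; on the % scale 0 is the no-effect control and ±100 the full control effect; nearly all actives have a fitted effect of over 35% in size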
In short: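 Deubiquitinase activity followed as kinetic rhodamine fluorescence release from 150 nM Ub-Rho. 1 nM USP1/UAF1 with compound, after 15 min room-temperature preincubation, in HEPES pH 7.8 buffer containing TCEP, EDTA, BSA and Tween-20.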

[22] = target: Muscarinic acetylcholine receptor M1 (Rattus norvegicus) (UniProt P08482); test: qHTS Assay for Antagonists of Acetylcholine Muscarinic M1 Receptor: Measurement of IP-One Response (AID 944); further: nearly all actives have a fitted effect of over 75% in size
In short: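 Steps: plate transfected CHO-M1 cells overnight; add test compound, 10 min; add carbachol (200 nM, EC80) in stimulation buffer with LiCl; incubate 30 min; add labelled IP1 tracer and anti-IP1 antibody in lysis buffer; read HTRF after 10 min.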

COc1ccc(NC(=O)/C=C\c2ccc(Cl)cc2)cc1
active: Potency [1] 5.01 µM | Potency [8] 25.1 µM | Potency [10] 3.98 µM | Potency [11] 0.316 µM | Potency [12] 1.41 µM | Potency [13] 10 µM | Potency [15] 15.8 µM
inactive: activity change, negative = inhibition [2] -10.1% [at 38 µM] | Potency [3] > 46 µM | Potency [4] > 46 µM | Potency [5] | outcome [6] | Potency [7] | Potency [9] | outcome [14] | Potency [16] | outcome [17] | outcome [18]

COc1cc(/C=C\C(=O)N2CCC=CC2=O)cc(OC)c1OC
active: Potency [1] 0.2 µM | activity change, negative = inhibition [2] -142% | activity, negative = inhibition [19] -101%
inactive: Potency [3] > 20.6 µM | Potency [4] > 20.6 µM | Potency [20] | Potency [5] | Potency [21]

CCCCC#Cc1nc(N)c2ncn([C@@H]3O[C@@H](C(=O)NCC)[C@H](O)[C@@H]3O)c2n1
inactive: Potency [1] | activity change, negative = inhibition [2] 15.6% [at 38 µM] | Potency [3] > 46 µM | Potency [4] > 46 µM | Potency [20] | Potency [5] | outcome [6] | Potency [9] | Potency [11] | Potency [22] | Potency [13] | outcome [14] | outcome [17] | outcome [18]
